The whole screen tested about 21,000 compounds, of which fewer than 10 were called active. Not all results are given here. Values without a mark were called inactive.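 The calls were made as follows: active = inhibition above 50% at the 20 µM single-dose screen; inactive = the rest.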

In general, inhibition refers to the change of the read-out against control, counted positive when it falls.

Sequence of Alkaline phosphatase, tissue-nonspecific isozyme (Homo sapiens) (P05186 whole entry, looked up): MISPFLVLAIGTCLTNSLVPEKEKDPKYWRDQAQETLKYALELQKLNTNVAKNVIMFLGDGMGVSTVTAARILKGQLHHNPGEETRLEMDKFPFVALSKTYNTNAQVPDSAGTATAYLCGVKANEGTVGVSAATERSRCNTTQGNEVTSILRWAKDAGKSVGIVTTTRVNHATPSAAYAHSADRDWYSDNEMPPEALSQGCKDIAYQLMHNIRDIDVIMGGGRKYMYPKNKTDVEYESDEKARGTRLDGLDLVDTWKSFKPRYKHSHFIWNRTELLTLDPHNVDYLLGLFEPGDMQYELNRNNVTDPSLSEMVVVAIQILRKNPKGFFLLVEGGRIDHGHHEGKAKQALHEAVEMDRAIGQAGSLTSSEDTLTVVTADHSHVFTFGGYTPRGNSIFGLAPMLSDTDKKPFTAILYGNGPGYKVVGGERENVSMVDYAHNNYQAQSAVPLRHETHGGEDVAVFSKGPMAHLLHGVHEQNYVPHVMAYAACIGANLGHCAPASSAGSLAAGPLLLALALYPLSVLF

The assay concerns the target Alkaline phosphatase, tissue-nonspecific isozyme (Homo sapiens) (UniProt P05186). Kind of assay: blockers of alkaline phosphatase TNAP activity – biochemical, colorimetric, phosphate release readout, primary screen (AID 614). Particulars: purified TNAP, pNPP, malachite green phosphate absorbance; at 20 µM; active compounds read high.
As to `CC1CCN(C(=O)Cn2cc(C(=O)c3ccco3)c3ccccc32)CC1`, the inhibition is 14.2%.
Next, `O=C(c1ccccc1)N1CCN(C(=O)N2CCCCC2)CC1`: -5.7%.
Next, `CC1C(c2ccccc2)=[N+]([O-])C2(CCCC2)N1O` (centres undefined): 12.6%.
As for `Cc1nonc1OCCn1nnnc1N`, the figure is 8.7%; as for `O=C(OC(C(=O)NC1CCCC1)c1ccc(F)cc1)c1ccno1` (centres undefined), 0%; as for `CCc1ccccc1NC(=O)CSc1nnc([C@@H](NC(=O)OC(C)(C)C)C(C)C)o1`, 4.3%.
`CC1OC2C(OC1C)N(S(C)(=O)=O)CCN2S(C)(=O)=O` (centres undefined): the inhibition is 10%.
Next, `O=C(CCN1C(=O)c2ccccc2C1=O)Nc1ccncc1`: 7.9%; `CCOC(=O)CSc1nc2sc3c(c2c(=O)[nH]1)CC(C)(C)OC3`: -12.8%.
As for `COc1ccc(-c2cc(C(F)(F)F)n3nc(C(=O)N4CCOCC4)c(Cl)c3n2)cc1`, the figure is 6%; as for `C=C(Br)Cn1c(CCCC)nc2ccccc21`, 0%; as for `COc1ccc(Br)cc1/C=N/n1c(C)nnc1C`, 8.2%.
As for `CCC(=O)Nc1sc(C(=O)N2CCCCC2)c(C)c1C#N`, the figure is -23.7%.
Turning to `CCCCNc1nc2ccccc2nc1NS(=O)(=O)c1cccs1`, the inhibition is 1.2%.
Next, `COc1cc(C2C(C(=O)c3sc(C)nc3C)=C(O)C(=O)N2CCN(C)C)cc(OC)c1OC` (centres undefined): 13%; `Cc1cc(C)c(C#N)c(SCc2ccccc2C(=O)O)n1`: -0.3%; `CCCCc1nc2ccccc2c(=O)n1NC(=O)c1c(O)c2cccc3c2n(c1=O)CC3`: 4.4%.
As for `Cc1ccc2cc(C#N)c(SCC(=O)NCC3CCCO3)nc2c1C` (centres undefined), the figure is 8.6%; as for `COc1ccc2c(c1OC)C(=O)OC2c1c(O)nc(SC)n(-c2ccccc2)c1=O` (centres undefined), -0.7%.
Regarding `Cc1ccc2c(NC(=O)C3CC3)cccc2n1`, the inhibition is 9.9%.
`O=c1c(F)cn(C2CCCO2)c(=O)n1Cc1ccccc1Cl` (centres undefined): the inhibition is 7.7%.
As for `COCCNC(=O)c1ccccc1-c1nc(-c2ccccc2Cl)no1`, the figure is 1.6%.
Next, `Cc1cc(C)nc(N(C#N)CC(=O)Nc2ccccc2)n1`: -15.3%.
As for `CCCCNC(=O)CSc1nccn1Cc1ccccc1`, the figure is 10.7%; as for `CCC(C)NC(=O)N[C@@H](CCSC)C(=O)O` (some centres undefined), 8.1%; as for `O=C(Nc1cnccn1)c1cccnc1`, 6.7%.
For `COc1ccc(-c2n[nH]c(C)c2-c2ccc(OC)c(OC)c2)c(O)c1`, the inhibition is 7.2%.
As for `c1nc(COc2nsnc2N2CCOCC2)cs1`, the figure is 5.5%; as for `Cc1cc2ccccc2n2c(SCC(=O)N3CCN(C(=O)c4ccco4)CC3)nnc12`, 12.5%.

The record behind these values is PubChem BioAssay AID614 (Sanford-Burnham Center for Chemical Genomics, 2007).
